From PubChem BioAssay AID652054 (National Center for Advancing Translational Sciences (NCATS), 2013)
About 9,100 (2.5%) of roughly 360,000 compounds were called active. Not shown: some 4% with an inconclusive outcome. What follows is part of a selection rich in actives, with near analogues and random picks from the rest. Values without a mark were called inactive. Rule as the data show it: active = max response below about -50%; inconclusive = no clear call, values can overlap the other calls; inactive = above that.

target: D(3) dopamine receptor (Homo sapiens) (UniProt P35462); assay: qHTS of D3 Dopamine Receptor Antagonist: qHTS; settings: D3R cells, DiscoveRx beta-arrestin luminescence, antagonist mode; stronger effect = lower value
Method in brief: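 Cells plated overnight at 1500 cells/well, then exposed to library compounds with dopamine controls for 90 minutes at 37 degrees C. DiscoveRx reagent added for 30–60 minutes at room temperature; luminescence read, quantitative HTS format.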
% is scaled to controls: 0 for no effect and ±100 for the full control effect.

D(3) dopamine receptor (Homo sapiens), sequence (P35462 whole entry, looked up): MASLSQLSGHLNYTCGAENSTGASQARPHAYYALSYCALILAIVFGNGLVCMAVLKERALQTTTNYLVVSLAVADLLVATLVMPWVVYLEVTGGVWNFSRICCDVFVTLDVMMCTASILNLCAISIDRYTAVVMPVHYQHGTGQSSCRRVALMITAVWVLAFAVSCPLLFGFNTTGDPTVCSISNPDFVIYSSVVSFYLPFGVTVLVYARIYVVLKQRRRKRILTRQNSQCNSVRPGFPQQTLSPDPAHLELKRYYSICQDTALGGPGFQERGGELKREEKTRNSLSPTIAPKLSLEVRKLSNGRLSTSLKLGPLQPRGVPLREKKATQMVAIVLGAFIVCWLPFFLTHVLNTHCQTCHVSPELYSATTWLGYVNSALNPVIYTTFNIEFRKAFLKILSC

SMILES | max response, negative = inhibition
CCC(C)CN1C(=O)CN(S(C)(=O)=O)CC1(C)C(=O)Nc1ccc2c(c1)OCCO2 (stereo unspecified) | 15.4%
Cc1cc(C)n(-c2c(F)c(F)c(COC(=O)c3ccccc3)c(F)c2F)n1 | -2%
CC(C)C(c1nnnn1Cc1ccccc1)N1CCC(C(N)=O)CC1 (stereo unspecified) | 14.4%
O=C(NCCCN1CCN(c2ccc(F)cc2)CC1)Nc1ccc([N+](=O)[O-])cc1 | -118% (active)
COc1ccc(OCCCCN2CCC(C)CC2)cc1 | -66.8% (active)
NC(=NC(=O)c1ccccc1)N1CCOCC1 | -52.7% (active)
Cc1cc(Br)cn2c(Cc3ccccc3C(F)(F)F)c(C3CCCCC3)nc12 | -18.2%
CCC1CCC/C1=N\NC(=O)c1ccc(Cl)cc1 (stereo unspecified) | -14%
Cn1c(NCc2cccnc2)nc2cc(-c3ccc(F)cc3)sc2c1=O | 0%
O=C(Cc1ccccc1)N/N=C/c1ccc(Cl)cc1Cl | -15.7%
CN(Cc1nc2ccccc2s1)C(=O)c1ccc(F)cc1 | -18.6%
CC(=O)Nc1cnc(-c2ccc(O)cc2C)cn1 | 12.9%
Cc1ccc(CN(C)C[C@@H]2OCc3cnnn3CCCC(=O)N([C@@H](C)CO)C[C@H]2C)cc1 | -25.2%
Cc1cc(OCCN2CCCC2)cc(C(C)C)c1 | -86% (active)
CCOC(=O)[C@]12CCCC=C1N(Cc1ccc(Cl)cc1Cl)C(=O)[C@H](CC(=O)N1CCCCC1)C2 | -25.8%
O=C(CSc1nnc2scc(-c3ccc(F)cc3)n12)NCc1ccco1 | 5.75%
O=C(COC(=O)c1ccc(S(=O)(=O)N2CCCCCC2)cc1)Nc1ccccc1C(F)(F)F | -1.68%
CCc1c(-c2ccc(F)cc2)ncn1Cc1cccc(-c2ccccc2)c1 | -10.3%
CCCCN(C(C)=O)c1ccc2c(c1)C1CC2CCN1Cc1ccccc1 (stereo unspecified) | -22%

SMILES | max response, negative = inhibition
CC(=O)OCC(C)n1c(=O)c2ccccc2n1C(C)=O (stereo unspecified) | 0.665%
COCCNC(=O)C1(C)CCCN(Cc2cccc(F)c2)C1 (stereo unspecified) | -6.58%
COc1ccc(-c2cnc3c(c2)C(=O)N([C@H](C)CO)C[C@@H](C)[C@H](CN(C)Cc2ccccc2)O3)cc1 | 14.3%
Nc1cc(C(=O)N2CCN(c3ccccc3Cl)CC2)ccc1N1CC2CC(C1)c1cccc(=O)n1C2 (stereo unspecified) | 27.4%
N#C/C(=C(/O)Cc1cccc2ccccc12)c1nc2ccccc2s1 | -26.8%
CN(Cc1ccccc1)C(=O)c1cccc(C(=O)N(C)Cc2ccccc2)c1 | -13%
COC(=O)C[C@H]1C[C@@H]2c3cc(N(C)C)ccc3O[C@@H]2[C@H](CO)O1 | 17%
OC(c1ccc(Cl)cc1)c1ncc(-c2ccc(Cl)cc2)[nH]1 (stereo unspecified) | 21.5%
C=CCn1nc(C(=O)OCC)cc1-c1sc(NC(=O)c2ccccc2)nc1C | 26.8%
CSc1nnc(NC(=O)c2nc(S(=O)(=O)Cc3ccc(C)cc3)ncc2Cl)s1 | -83.3% (active)
CCc1ccc([C@@H]2CC(=O)[C@@H]3CN(S(=O)(=O)c4ccc(C)cc4)[C@H](c4ccc(Cl)cc4)C[C@@H]3N2S(=O)(=O)c2ccc(C)cc2)cc1 | 0%
CC1CCCC(C)N1C(=O)COC(=O)c1ccccc1C(=O)c1ccccc1 (stereo unspecified) | -17.2%
CCCCCc1c(Cc2ccccc2)ncn1CCc1ccccc1OC | -13.9%
Cc1cccc(-c2cnc(C(O)c3ccc4ccccc4c3)[nH]2)c1 (stereo unspecified) | -81.3% (active)
COc1ccc(N2CCN(C(=O)c3cccs3)CC2)cc1 | -4.36%
COc1ccc(C(CNC(=O)c2cc(S(=O)(=O)Nc3cccc(C)c3)ccc2C)N2CCCC2)cc1 (stereo unspecified) | -25.7%
COc1ccc(NC(=O)CCCOc2ccc(C(C)=O)cc2)cc1S(=O)(=O)N1CCCCC1 | -5.42%
CC(=O)c1cc2c(cc1NC(=O)CN1CCCCCC1)OCO2 | -65% (active)
COc1ccc(CNC(=O)C[C@H]2C[C@H](C(=O)N3CCOCC3)[C@@]3(CCC4CCCC4)c4[nH]c5ccc(Cl)cc5c4CCN3C2=O)cc1OC | -63% (active)

SMILES | max response, negative = inhibition
Cc1c(Cl)cccc1NC(=O)NCCCN1CCCC1=O | -2.4%
O=C(NN=Cc1ccc2c(c1)CCC2)c1ccccc1O | 10.4%
CC1CN(C(=O)CCC(=O)NC2CCN(Cc3ccccc3)CC2)c2ccccc2O1 (stereo unspecified) | -13.6%
C[C@H]1Cn2cnc(C(=O)N[C@H](C)c3ccccc3)c2C(=O)N1 | -3.02%
CC1CN(C(=O)CCC(=O)NCc2cccnc2)c2ccccc2O1 (stereo unspecified) | -17.6%
COCC(=O)N(C)C[C@H]1Oc2cc(Br)ccc2S(=O)(=O)N([C@H](C)CO)C[C@H]1C | 15.2%
O=C1OCCOC2CCCc3oc(-c4ccccc4)c1c32 (stereo unspecified) | -1.49%
Cc1cc(Br)ccc1NC(=O)CCCOc1cc(=O)n(C)c2ccccc12 | -20.6%
O=C(C(=O)N1CCN(c2ccccc2)CC1)c1ccc2c(c1)OCO2 | -3.44%
Cc1cc(NC(=O)c2ccc(F)cc2)ccc1NC(=O)c1ccco1 | -99.6% (active)
CN(C)CC/C=C1\c2ccccc2CSc2ccccc21 | -54.4% (active)
CCCC(=O)N1CCC1(C)C(=O)NCc1ccc(C(C)C)cc1 (stereo unspecified) | -6.82%
CC(=O)NC(c1ccccc1)c1nc(-c2cccc(C(C)C)c2)cs1 (stereo unspecified) | 20.2%
OCCC#Cc1ccc(N2C(c3ccsc3)=Cc3ccc(F)cc3C2c2c[nH]c3ccccc23)cc1 (stereo unspecified) | -3.75%
Cc1ccc(CS(=O)(=O)c2ncc(Cl)c(C(=O)Nc3nnc(C)s3)n2)cc1 | -73.5% (active)
CCc1nc2ccccc2c(C(=O)NCc2ccc(OC)cc2)c1C | -8.59%
CCOc1ccc(CN2CCN(Cc3c[nH]c4ccccc34)CC2)cc1 | -60% (active)
CC(=O)C1=CCC(c2ccccc2)N(S(=O)(=O)c2ccc(C)cc2)C1 (stereo unspecified) | 0%
